The source of these data is PubChem BioAssay (NCATS).

Values joined by “and” are separate entries in the source; they are usually repeats but may differ in a detail not shown here. Equal values may be shown once. Inconclusive results are not listed. Active and inactive are the calls of the source.

Chain of Glucocorticoid receptor (Homo sapiens) (P04150 whole entry, looked up): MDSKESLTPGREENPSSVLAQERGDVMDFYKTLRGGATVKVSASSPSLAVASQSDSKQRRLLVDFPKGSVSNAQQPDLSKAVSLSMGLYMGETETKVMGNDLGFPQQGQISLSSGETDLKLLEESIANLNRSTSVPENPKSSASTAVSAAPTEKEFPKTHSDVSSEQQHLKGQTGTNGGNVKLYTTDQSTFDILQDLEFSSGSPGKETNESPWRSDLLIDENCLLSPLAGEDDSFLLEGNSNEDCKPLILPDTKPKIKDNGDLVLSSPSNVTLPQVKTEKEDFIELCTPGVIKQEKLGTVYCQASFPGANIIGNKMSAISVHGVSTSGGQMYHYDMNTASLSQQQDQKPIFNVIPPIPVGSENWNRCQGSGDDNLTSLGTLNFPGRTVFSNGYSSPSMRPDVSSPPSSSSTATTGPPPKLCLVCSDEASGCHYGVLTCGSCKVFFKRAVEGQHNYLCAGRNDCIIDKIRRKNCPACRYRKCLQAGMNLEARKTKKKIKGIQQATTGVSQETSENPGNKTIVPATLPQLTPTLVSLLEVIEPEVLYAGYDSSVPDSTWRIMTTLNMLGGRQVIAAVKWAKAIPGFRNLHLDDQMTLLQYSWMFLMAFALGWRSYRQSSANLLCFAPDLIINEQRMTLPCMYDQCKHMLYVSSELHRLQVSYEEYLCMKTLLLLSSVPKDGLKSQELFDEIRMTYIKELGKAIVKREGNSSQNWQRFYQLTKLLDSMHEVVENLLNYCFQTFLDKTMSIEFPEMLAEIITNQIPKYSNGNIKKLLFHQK
Chain of Peroxisome proliferator-activated receptor delta (Homo sapiens) (Q03181 whole entry, looked up): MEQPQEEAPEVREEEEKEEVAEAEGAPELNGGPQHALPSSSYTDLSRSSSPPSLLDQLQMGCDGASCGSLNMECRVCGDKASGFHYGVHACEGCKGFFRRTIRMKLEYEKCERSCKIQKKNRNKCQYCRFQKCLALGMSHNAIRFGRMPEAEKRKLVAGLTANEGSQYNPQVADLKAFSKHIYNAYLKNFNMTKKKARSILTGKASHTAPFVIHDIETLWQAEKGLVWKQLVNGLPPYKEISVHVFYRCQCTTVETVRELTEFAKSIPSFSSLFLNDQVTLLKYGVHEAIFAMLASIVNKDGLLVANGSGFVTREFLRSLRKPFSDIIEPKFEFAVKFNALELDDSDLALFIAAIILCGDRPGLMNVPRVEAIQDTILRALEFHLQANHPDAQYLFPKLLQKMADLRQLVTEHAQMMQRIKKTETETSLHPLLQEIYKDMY

One test has as its target Glucocorticoid receptor (Homo sapiens) (UniProt P04150). In words: qHTS assay for small molecule antagonists of glucocorticoid receptor signaling (AID 588533; active = well fitted inhibition curve with a large enough effect in the signal ratio, with a control signal flat, not every such curve was filed as active; the % refers to the signal ratio;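 note: cells stimulated with 2 nM dexamethasone as agonist; % is set by controls: 0 for no effect and ±100 for the full control effect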). Conditions: HeLa MMTV-bla, GRE beta-lactamase ratio, antagonist mode, 18 h; series mostly up to 76.8 µM; activity change, negative = inhibition: at the top concentration. An outline of the steps:
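Antagonist-mode qHTS: compound titrations added to GRE-bla HeLa cells, then dexamethasone 2 nM final; 18 h, 37 C. CCF4 FRET fluorescence normalized to dexamethasone and DMSO; IC50 from Hill fit.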
As for `NC(=O)c1ccccc1O`, the “activity change, negative = inhibition” value was -11% (inactive).

Consider `CCCN(CCC)S(=O)(=O)c1ccc(C(=O)O)cc1`, for which the outcome was inactive.

Turning to `C=C[C@@]1(C)CC(=O)[C@]2(O)[C@@]3(C)[C@@H](O)CCC(C)(C)[C@@H]3[C@H](O)[C@H](OC(C)=O)[C@@]2(C)O1`, the “activity change, negative = inhibition” value was -12.6% (inactive).

Take `COc1ccc(C(Cl)=C(c2ccc(OC)cc2)c2ccc(OC)cc2)cc1`: the “activity change, negative = inhibition” value is -3.14% (inactive).

For the compound `CCCCCCCCCCCCCCCCO`, the “activity change, negative = inhibition” value is -4.42% (inactive).

With `CCCCOC(=O)CC(CC(=O)OCCCC)(OC(C)=O)C(=O)OCCCC`, the “activity change, negative = inhibition” value was 6.96% (inactive).

As to `NCCNc1cccc2ccccc12`, the “activity change, negative = inhibition” value was 24.9% (inactive).

Regarding `CCCCC(CC)COC(=O)c1ccc(N(C)C)cc1` (stereo unspecified), the “activity change, negative = inhibition” value is 11% (inactive).

Consider `CN(C)C(=O)Nc1ccc(Cl)c(Cl)c1`, for which the “activity change, negative = inhibition” value is 26.5% (inactive).

On to `CCOc1ccc(NC(C)=O)cc1`, for which the “activity change, negative = inhibition” value was -3.35% (inactive).

As to `COc1ccc(C(=O)c2ccccc2)c(O)c1`, the “activity change, negative = inhibition” value was -11.5% (inactive).

Regarding `CCCCCCCCCCCCCCCC(=O)O`, the “activity change, negative = inhibition” value was 0.97% (inactive).

Regarding `CCCCCCCCCCCCCC(=O)OC(C)C`, the “activity change, negative = inhibition” value is 9.95% (inactive).

Regarding `O=C(O)c1ccc(S(=O)(=O)N(Cl)Cl)cc1`, the “activity change, negative = inhibition” value was -8.25% (inactive).

With `CCOc1ccccc1C(N)=O`, the “activity change, negative = inhibition” value was 3.59% (inactive).

Test system in the next test: not listed separately
In words: qHTS assay for small molecule antagonists of peroxisome proliferator-activated receptor delta signaling (AID 588535; active = well fitted inhibition curve with a large enough effect in the signal ratio, with a control signal flat, not every such curve was filed as active; the % refers to the signal ratio;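 for max response: cells co-treated with a PPAR-delta agonist as stimulator during compound exposure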). The settings on record: HEK293T PPARd-UAS-bla, beta-lactamase FRET ratio, 18 h; 460 nm channel. An outline of the steps: (§1)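 Beta-lactamase reporter read-out (405 nm excitation, 460/530 nm emission) after CCF4 loading for 2 hrs at RT. HEK293T PPAR-delta-UAS-bla cells, 2% charcoal/dextran FBS, compounds for 18 hrs at 37 C. Hill fit gave IC50 and efficacy.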
Background: qHTS replaces the single test concentration by a dilution series.
Take `NC(=O)c1ccccc1O`: the max response was determined as 7.67%.

As to `CCCN(CCC)S(=O)(=O)c1ccc(C(=O)O)cc1`, the max response is 32.2% and 48.9%.

As to `COc1ccc(C(Cl)=C(c2ccc(OC)cc2)c2ccc(OC)cc2)cc1`, the max response was determined as 23%.

As to `CCCCCCCCCCCCCCCCO`, the max response is -7.5%.

Regarding `CCCCOC(=O)CC(CC(=O)OCCCC)(OC(C)=O)C(=O)OCCCC`, the max response amounted to 0.806%.

Regarding `NCCNc1cccc2ccccc12`, the max response was 22%.

For `CCCCC(CC)COC(=O)c1ccc(N(C)C)cc1` (stereo unspecified), the max response was 0.453% and -4.75%.

Regarding `CN(C)C(=O)Nc1ccc(Cl)c(Cl)c1`, the max response was determined as 4.49%.

`CCCCCCCCOc1ccc(C(=O)c2ccccc2)c(O)c1`: the max response stood at 16.2%.

On to `CCCCCCCC/C=C\CCCCCCCCN`, for which the max response was -29.2%.

Consider `COc1ccc(C(=O)c2ccccc2)c(O)c1`, for which the max response was -3.7% and 9.95%.

`C/C=C/c1ccc(O)c(OC)c1`: the max response was 10.7% and 20%.

As for `CCOc1ccccc1C(N)=O`, the max response is -16.5%.

The next test addresses Peroxisome proliferator-activated receptor delta (Homo sapiens) (UniProt Q03181). Described as above. Conditions: HEK293T PPARd-UAS-bla, beta-lactamase FRET ratio, 18 h; series mostly up to 76.7 µM; activity change, negative = inhibition: at the top concentration. An outline of the steps:
as §1
`NC(=O)c1ccccc1O`: the “activity change, negative = inhibition” value is -5.6% (inactive).

In the case of `CCCN(CCC)S(=O)(=O)c1ccc(C(=O)O)cc1`, the result was inactive.

As to `COc1ccc(C(Cl)=C(c2ccc(OC)cc2)c2ccc(OC)cc2)cc1`, the “activity change, negative = inhibition” value is 3.88% (inactive).

Take `CCCCCCCCCCCCCCCCO`: the “activity change, negative = inhibition” value was 9.88% (inactive).

Regarding `CCCCOC(=O)CC(CC(=O)OCCCC)(OC(C)=O)C(=O)OCCCC`, the “activity change, negative = inhibition” value is -11.8% (inactive).

`NCCNc1cccc2ccccc12`: the “activity change, negative = inhibition” value was -20.2% (inactive).

`CCCCC(CC)COC(=O)c1ccc(N(C)C)cc1` (stereo unspecified): the result was inactive.

Regarding `CN(C)C(=O)Nc1ccc(Cl)c(Cl)c1`, the “activity change, negative = inhibition” value is 19.2% (inactive).

Regarding `CCCCCCCCOc1ccc(C(=O)c2ccccc2)c(O)c1`, the “activity change, negative = inhibition” value was -7.24% (inactive).

Regarding `CCCCCCCC/C=C\CCCCCCCCN`, the “activity change, negative = inhibition” value was -16% (inactive).

Turning to `COc1ccc(C(=O)c2ccccc2)c(O)c1`, the result was inactive.

Take `C/C=C/c1ccc(O)c(OC)c1`: the result was inactive.

In the case of `CCOc1ccccc1C(N)=O`, the “activity change, negative = inhibition” value is -22.9% (inactive).
